Measured values reported in PubChem BioAssay AID1454 (National Center for Advancing Translational Sciences (NCATS), 2008).
Out of some 130,000 compounds screened, about 550 (0.42%) were called active. Inconclusive results (about 4%) are left out. The call rests on the fitted dose curve; in most records, active means well fitted inhibition curve with a large enough effect; inconclusive means small, poorly fitted or top-dose-only effect, or effect the other way; inactive means flat fitted curve, though single readings scatter. Shown is part of a subset that was picked to be rich in actives. Entries that show only a call come without a potency.

Test: qHTS Assay for Inhibitors of the ERK Signaling Pathway using a Homogeneous Screening Assay; Stimulation with EGF; further: nearly all actives have a fitted effect of over 55% in size
Settings: HEK293-V1b, EGF-stimulated phospho-ERK AlphaScreen; series mostly up to 11.5 µM
Description: NIH Chemical Genomics Center [NCGC]
NIH Molecular Libraries Screening Centers Network [MLSCN]
Assay Submitter (PI): Dr. Wei Zheng, NCGC/NIH
The Ras/extracellular-signal-regulated kinase (ERK) mitogen activated protein (MAP) kinase signaling pathway (ERK1/2 cascade) plays a key role in transmitting signals from the cell surface to the nucleus (Nishida and Gotoh 1993; Chang and Karin, 2001). The cascade is initiated by the small G-protein Ras, which recruits Raf from the cytosol, where activation occurs. Alternatively, this pathway can be activated by elevating intracellular cAMP, or by activation of a receptor tyrosine kinase as epidermal growth factor receptor.
Activation of the ERK pathway is essential in increased cell division and cell survival. Sustained and constitutive activation of the ERK pathway, however, has been linked to uncontrolled cell proliferation, increased cell survival, and tumor progression. Thus, the ERK has been as an attractive target for cancer chemotherapy in the past few years (Sebolt-Leopold and Herrera, 2004). Given its physiological and pathological importance, assessment of ERK phosphorylation has been broadly performed in both basic research and drug discovery. Most assays for the measurement of ERK phosphorylation use the antibody-based detection methods, such as western blot and ELISA. These assays require multiple reagent additions with cell wash steps and are not suitable for high throughout screening.
The current cell-based ERK phosphorylation assay was performed using AlphaScreen platform. AlphaScreen is a two bead-based proximity-dependent chemical energy transfer luminescent assay platform. The assay reagents (ERK SureFire(TM) kit) were supplied from TGR BioSciences (Australia). In the presence of specific antibodies, phosphorylated ERK will bring "donor" and "acceptor" beads to a proximity range (<200 nm), and subsequently lead a chemical luminescent reaction upon exciting donor beads with 680 nm laser. To exclude the assay-related false positives, we used a biotinylated rabbit IgG to perform counter-screen. The biotinylated antibody mimics the phosphorylated ERK1/2 for bringing streptavidin coated beads and protein-A coated beads to a proximity range for the AlphaScreen detection.
NCGC Assay Protocol Summary:
HEK293 cells stably expressing type-1 vasopressin receptor (V1b) were maintained in DMEM medium (Invitrogen, Carlsbad, CA) at 37C under a humidified atmosphere containing 5% CO2 and 95% air. The medium contained 10% FBS, 2 mM L-glutamine, non-essential amino acid, pyruvate and 50 U/ml penicillin and 50 ug/ml streptomycin (Invitrogen). The aliquots of frozen cells were stored at -135C and used for the compound screening. All compounds were screened as titrations from 0.6 nM to 46 uM final concentration. Epidermal growth factor (EGF) was used to stimulate the ERK phosphorylation pathway. The ERK phosphorylation in cells was determined using an AlphaScreen assay kit provided by […]. Data were normalized to the controls for basal activity (DMSO only) and 100% activation (25 nM EGF). AC50 values were determined from concentration-response data modeled with the standard Hill equation.
(1) Seed 4 ul/well of resuspended frozen HEK293 cells containing 2000 cells in white 1536-well plates for overnight with 1% FBS at 37C under a humidified atmosphere containing 5% CO2 and 95% air.
(2) Add 23 nL compounds in DMSO solution. The final titration was 0.6 nM to 46 uM.
(3) Incubate at 37C for 30 min.
(4) Dispense 0.5uL EGF (25 nM in final)
(5) Incubate at 37C for 5 min.
(6) Dispense 0.5uL of 1:2 diluted 5x lysis buffer.
(7) Incubate at 37C for 10 min.
(8) Dispense 1.5uL of mixture of activation buffer and reaction buffer with AlphaScreen beads (streptavidin donor beads and protein-A acceptor beads, 10 ng/well for each).
(9) Incubate at room temperature for 5 hr.
(10) Detect the assay plate in an EnVision plate reader (PerkinElmer) using the AlphaScreen detection mode.
[…]
Potency means the concentration at half of the fitted maximal effect.

Structure (SMILES)	Potency
O=C(CN1CCN(c2ccc(Cl)cc2)CC1)NCc1cccs1	inactive
O=C(O)c1ccc(/C=N/Nc2nc(N3CCCCC3)nc(N3CCCCC3)n2)cc1	inactive
COc1cccc(CNC(=O)CCC2CCCN(C(=O)c3ccoc3C)C2)c1 (configuration not stated)	inactive
COc1cccc(N2CC(C(=O)Nc3c(C)cccc3C)CC2=O)c1 (configuration not stated)	inactive
COc1ccc(NC(=S)NCC2CCN(c3ccc(OC)cc3)C2)cc1 (configuration not stated)	25.1 µM (active)
COc1ccc(CCc2nnc(CCC(=O)NCc3cnn(-c4ccccc4C)c3)o2)cc1	inactive
COCC1CCCN(Cc2nc(-c3ccc4c(c3)OCO4)no2)C1 (configuration not stated)	inactive
CCC(C)NC(=O)CN(C1CCCCC1)S(C)(=O)=O (configuration not stated)	inactive
CC1CCc2c(nc3ncnn3c2Nc2ccc(OC(F)(F)F)cc2)C1 (configuration not stated)	inactive
CC(C)N(Cc1nc(-c2ccc3c(c2)OCO3)no1)CC1CCC(=O)N1 (configuration not stated)	inactive
O=C(NCC(=O)N(CC1CCCO1)C(C(=O)NC1CCCCC1)c1ccccc1)c1ccco1 (configuration not stated)	inactive
O=C(/C=C/c1ccccc1)Oc1coc(CSc2ncccn2)cc1=O	inactive
O=C(Cn1cnc2ccccc2c1=O)Nc1cccc(S(=O)(=O)N2CCCCC2)c1	inactive
COc1ccc(C/C(N)=N/OC(=O)c2ccco2)cc1OC	inactive
COC(=O)c1ccc(NC(=S)NN2CCOCC2)cc1	inactive
CCN(CC)S(=O)(=O)c1ccc(OC(C)C)c(N)c1	inactive
COc1cc2nc(Cl)nc(NCCO)c2cc1OC	inactive
CCOc1ccc(C2NC(=S)NC3=C2CCc2ccccc23)cc1 (configuration not stated)	inactive
CCCc1nc2c(c(=O)c3ccccc3n2C)c(=O)n1-c1cc(C)cc(C)c1	inactive
CC1CCCCC1NC(=O)CO/N=C/c1ccc(OC(F)F)cc1 (configuration not stated)	inactive
Nc1nnc(SCn2nnc3ccccc3c2=O)s1	inactive
Cc1cc(C)nc(S/C=C/C(=O)c2ccccc2)n1	22.4 µM (active)
Cn1c(SCC(=O)N2CCOCC2)nnc1-c1ccc2ncccc2c1	inactive

Structure (SMILES)	Potency
CCCC(=O)Nc1nnc(-c2ccccc2)o1	inactive
CC(CO)NCC12CC3CC(CC(C3)C1)C2 (configuration not stated)	inactive
CCC/C(C)=N\Nc1nc2c(c(=O)n(C)c(=O)n2C)n1C	inactive
COc1ccc(C(=O)N/N=C2\CCS(=O)(=O)c3ccc(F)cc32)cc1OC	inactive
O=C(CN1CCCC1)N1CCN(c2ccccc2)CC1	inactive
O=C(O)/C=C/c1ccc2c(c1)OCCO2	inactive
O=C(NCc1ccccc1Cl)C1CCN(S(=O)(=O)N2CCOCC2)CC1	inactive
O=c1oc2ccccc2cc1-c1csc(Nc2ccc(O)cc2)n1	39.8 µM (active)
COc1ccc(N2CCN(C(=O)/C(C#N)=C/c3ccccc3)CC2)cc1	inactive
COC(=O)/C=C(\Oc1ccccc1)C1(O)CCCCC1	inactive
O=S(=O)(Nc1n[nH]c(C(F)(F)F)n1)c1ccccc1	inactive
CN(Cc1nc(-c2cnccn2)no1)Cc1n[nH]c2c1CCCCC2	inactive
Cc1cccc(-n2c(Cc3cc(=O)[nH]c(=O)[nH]3)nnc2SCC(=O)Nc2cccc(C(F)(F)F)c2)c1	inactive
O=C(Nc1cc(Cl)cc(Cl)c1)C(NCCCO)c1ccccc1 (configuration not stated)	inactive
CC(=O)Nc1ccc(NC(=O)CSc2ncnc3c2cnn3Cc2ccccc2)cc1	inactive
CC(C)(C)c1cc(P(=O)(c2ccccc2)c2ccccc2)ccc1O	inactive
O=C(CSc1nnnn1-c1ccc(O)cc1)c1ccc(F)cc1	inactive
CSc1ccccc1C(=O)NCc1ccccc1	inactive
N#C/C(=C\C1=C(N2CCOCC2)C(=C\c2ccccc2)/CC1)C(=O)Nc1ccccc1F	7.08 µM (active)
COc1ccc(CCNC(=O)C(=O)NCC2CCNCC2)cc1OC	inactive
Cc1cc(C)nc(NC(=O)/C=C/c2ccc(Cl)cc2)n1	inactive
CCN(CC)CCn1cnc2c1c(=O)n(CCOC(=O)c1cc(OC)c(OC)c(OC)c1)c(=O)n2C	inactive
C=CCOc1c(CNn2cn[nH]c2=S)cccc1OC	inactive

Structure (SMILES)	Potency
OCCC1CN(Cc2ccc3nsnc3c2)CCN1C1CCCCC1 (configuration not stated)	inactive
CN1CCN(/N=C2/C(=O)Nc3ccc([N+](=O)[O-])cc32)CC1	inactive
O=C(N/N=C1\CCSC1)c1cc(Cl)ccc1O	inactive
O=C(NCCc1ccccn1)c1cccnc1Oc1ccc(Cl)cc1	inactive
COc1ccc(CN(C)C(=S)Nc2ccc(Cl)cc2Cl)cc1	inactive
CN(CCc1cn[nH]c1)C(=O)CC1C(=O)NCCN1Cc1cccc(Oc2ccccc2)c1 (configuration not stated)	inactive
O=C(CNC(=O)COc1ccccc1)NCCc1ccccn1	inactive
O=C(NCc1cccs1)c1cc(-c2ccccn2)nc2ccc(Br)cc12	inactive
OCCCNc1nccc(-c2cc(Nc3cccc(Cl)c3)ncn2)n1	22.4 µM (active)
CSc1ccc(/C=N\NC(=O)CC(=O)NC(C)C)cc1	inactive
O=C(NCc1csc(-c2cccs2)n1)C1CC1	inactive
C=C(C)c1cccc(C(C)(C)NC(=O)NCCN(CC)CC)c1	inactive
CN(C)/C=C(/C(=O)c1ccc(F)cc1)S(=O)(=O)c1ccc(F)cc1	inactive
CCCn1c(NC(=O)C23CC4CC(CC(O)(C4)C2)C3)nc2ccccc21	inactive
CCN(CC)CCCNC(=O)Cn1cnc2sc(C)c(S(=O)(=O)N3CCN(c4ncccn4)CC3)c2c1=O	inactive
CC1(C)OC(=O)C(=CSc2ccc(C(C)(C)C)cc2)C(=O)O1	inactive
C/C(=N/NC(=O)CC(=O)N/N=C(\C)c1ccc([N+](=O)[O-])cc1)c1ccc([N+](=O)[O-])cc1	inactive
O=C1CN(C(=O)CN2C(=O)NC3(CCCCC3)C2=O)c2ccccc2N1	inactive
CC(=O)Oc1c2c(c3c(c1CC=C(C)C)O[C@@]14C(=CC5CC1C(C)(C)OC4(C/C=C(\C)C(=O)O)C5=O)C3=O)OC(C)(CCC=C(C)C)C=C2 (some centres not stated)	25.1 µM (active)
CN(c1ccccc1)S(=O)(=O)c1ccc(Cl)c(C(=O)OCC(=O)N2CCOCC2)c1	inactive
CSc1ccc(CN(C)CC(=O)NCc2ccc(F)cc2)cc1	inactive
Cc1nc2cc(NC(=O)Nc3cccc(F)c3)ccc2n1C	inactive
Cc1c(Cc2ccccc2)c(=O)oc2cc(OCC(N)=O)ccc12	inactive

Structure (SMILES)	Potency
O=C(/C=C/c1ccc(Cl)c([N+](=O)[O-])c1)c1ccc(O)cc1	inactive
O=C(NCCc1csc(-c2ccccc2)n1)c1ccccc1F	inactive
CCN(CC)CCNC(=O)c1ccc(NS(=O)(=O)c2ccc3c(c2)OCCO3)cc1	inactive
O=C(Nc1ccccc1Cl)/C(Cl)=C(\Cl)S(=O)c1ccccc1 (configuration not stated)	31.6 µM (active)
CCS(=O)(=O)c1ccc(O)c(NC(=O)COc2ccc(Cl)cc2)c1	inactive
Clc1ccc(Nc2ncnc3c2nnn3Cc2ccccc2)cc1	inactive
COc1ccc(OC)c(NC(=O)N[C@H](Cc2ccccc2)C(=O)NN)c1	inactive
N#C/C(=C\c1ccccc1C(F)(F)F)C(=O)Nc1ccccc1F	inactive
COC(=O)Cc1ccc(Oc2ncc(C(F)(F)F)cc2Cl)cc1	inactive
COc1ccc(NC(=O)N2CCC(Cc3ccccc3)CC2)cc1	inactive
Cc1cc(Oc2ccc(Cl)cc2)nc(SCC(=O)c2ccccc2)n1	inactive
COCCNc1nc2nonc2nc1N1CCCC1c1nccs1 (configuration not stated)	inactive
CCNC(=O)c1ccc(OCC(=O)Nc2ccc(F)cc2)c(OC)c1	inactive
Cc1ccc(N/C=C/C(=O)c2ccccc2)cc1C	inactive
O=[N+]([O-])c1ccc2c(c1)C(N1CCOCC1)/C(=C/C1(O)CCCCC1)O2 (configuration not stated)	inactive
CC(=O)Nc1ccc(-c2csc(NC=C3C(=O)OC(C)(C)OC3=O)n2)cc1	inactive
Cc1ccc(S(=O)(=O)N(C)C)cc1NC(=O)c1n[nH]c(=O)c2ccccc12	inactive
COc1ccc(NC(=S)NCCNC(C)=O)cc1	inactive
O=C1CC(c2c(F)cccc2Cl)C(n2cncn2)C(O)=C1C1NCCc2ccccc21 (configuration not stated)	inactive
Cc1noc(C)c1COC(=O)COc1ccc(-c2ccccc2)cc1	inactive
CN=C1C=C/C(=N/N=c2\ccn(O)cc2C)C=C1C	17.8 µM (active)
Cc1nn(CC(=O)N/N=C/c2ccc(F)cc2)c(C)c1[N+](=O)[O-]	inactive
O=C(CSc1nc2ccccc2s1)Nc1ccc(C(=O)O)cc1	inactive

Structure (SMILES)	Potency
O=S(=O)(c1cccc(-c2nnc3n2CCCCC3)c1)N1CCOCC1	inactive
NCCCCCC(=O)N/N=C/c1ccc2nccnc2c1	inactive
NS(=O)(=O)c1cccc(NC(=O)CSc2nc3ccccc3n2-c2ccccc2)c1	inactive
NC(=O)COc1ccc(NC(=O)c2ccccc2-c2ccccc2)cc1	inactive
CN(C)S(=O)(=O)c1ccc(C(=O)NCC(C)(C)N2CCOCC2)cc1	inactive
O=C(COC(=O)c1ccc(S(=O)(=O)Nc2ccccc2)cc1)NCC1CCCO1 (configuration not stated)	inactive
O=C(NNC(=S)NC(=O)c1cn(-c2ccccc2)nc1-c1ccccc1)c1ccncc1	inactive
CN(CCOc1ccccc1)Cc1nc2cc(Cl)ccc2c(=O)[nH]1	inactive
O=C(COC(=O)c1ccccc1)Nc1cccc(S(=O)(=O)N2CCOCC2)c1	inactive
CC1=NN(c2ccccc2)C(=O)C1C(=O)c1ccc([N+](=O)[O-])cc1 (configuration not stated)	inactive
COc1ccc(NC(=S)NCCN2CCC(C)CC2)cc1	inactive
O=C(NNC(=O)c1ccccc1[N+](=O)[O-])Nc1ccccc1C(F)(F)F	inactive
COc1ccc(-n2cnnc2SCC(=O)Nc2cccc([N+](=O)[O-])c2)cc1	inactive
Cc1ccc(CN(Cc2cccnc2)C(=S)Nc2cc(Cl)ccc2C)cc1	inactive
O=C(O)c1cccnc1Sc1ncnc2sc3c(c12)CCC3	inactive
COc1ccccc1Cn1c(CO)nc2ccccc21	inactive
COCCCNC(NC(=O)c1ccc(OC)cc1)C(Cl)(Cl)Cl (configuration not stated)	inactive
CC1(C)CC(=O)C(CC(=O)N2CCC(Cc3ccccc3)CC2)C(=O)C1	inactive
CCOC(=O)N1CCN(CC(=O)Nc2ccc(F)cc2)CC1	inactive
CCNC(=O)COc1cc(C)c(Br)c(C)c1	inactive
